# Screening data as filed in PubChem BioAssay.
# Rows were chosen to be rich in hits. Some 8.1% of all compounds tested hit in one or more screens of this group.
# Sfp inh: qHTS Assay for Inhibitors of Bacillus subtilis Sfp phosphopantetheinyl transferase (PPTase); 4'-phosphopantetheinyl transferase ffp (Bacillus subtilis), Q9F4F7; Biochemical Sfp PPTase activity, qHTS; Potency, µM, most hits filed as inhibitors; 310,000 compounds, 3.5% hits; AID 1490, 2009;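 further: the enzyme is Sfp with the accession as filed and its product quenches rhodamine fluorescence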
#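 After 15 min at room temperature with compound, 15 nM Sfp received 5 uM rhodamine-CoA plus 12.5 uM BHQ-2-ybbR (50 mM Hepes pH 7.6, 10 mM MgCl2). Rate came from the fluorescence difference over 30 min, ex 525/em 598 nm.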
# PINK1 modulator: A Quantitative High throughput Screen to Identify Chemical Modulators of PINK1 Expression. AID 624263, 2012. 410,000 compounds, 0.2% hits. PINK1 immunofluorescence, high-content cytometry, 24 h. Potency, µM (top dose mostly 76.6 µM), actives largely listed as activators; active means well fitted activation curve with a large enough effect; inconclusive means small, poorly fitted or top-dose-only effect; cell line not stated here; further: nearly all actives have a fitted effect of over 65% in size
#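 Stable cell line, 250 cells/well, 12 h attachment; compounds pinned at 5 concentrations, 24 h; CCCP control. Fixed with nuclear dye, primary antibodies 12 h at 10 degrees C, secondary plus cell stain; laser-scanning cytometer read.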
# RORgamma inh: qHTS for inhibitors of ROR gamma transcriptional activity; Drosophila S2 Gal4-RORgamma UAS-luciferase reporter, 20 h; Nuclear receptor ROR-gamma (Mus musculus), P51450; Potency, µM (highest dose often 53.6 µM), most hits filed as inhibitors; AID 2551, 2010; 310,000 compounds, 5.4% hits; further: nearly all actives have a fitted effect of over 60% in size
#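 Read-out: Photinus luciferase luminescence; inhibitors lower reporter signal. Insect Schneider cells with Gal4-ROR gamma fusion under metallothionein promoter, UAS reporter; 700 uM final copper sulfate induction, 20 hr, ambient temperature.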
# ClpP mod: qHTS Assay for Activators of ClpP; purified B. subtilis ClpP, FRET peptide cleavage, 20 min; Potency, µM (series often up to 57.5 µM); 340,000 compounds, 1.9% hits; AID 651965, 2013; active means well fitted falling curve with a large enough effect; inconclusive means small, poorly fitted or top-dose-only effect; inactive means no such curve, though single readings can be large or run the other way; further: the source files actives as falling curves though it sought activators and does not explain the sign; nearly all actives have a fitted effect of over 65% in size
# Target sequence (P80244 whole entry, looked up): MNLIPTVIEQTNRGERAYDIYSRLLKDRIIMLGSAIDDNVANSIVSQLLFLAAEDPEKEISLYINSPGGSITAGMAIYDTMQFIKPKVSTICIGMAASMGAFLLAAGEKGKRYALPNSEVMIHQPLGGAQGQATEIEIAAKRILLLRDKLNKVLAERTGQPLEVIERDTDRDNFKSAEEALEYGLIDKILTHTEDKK
#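 ClpP 10 microg/mL final, pH 8 Tris/KCl buffer with BSA, glycerol, Tween-20; compound pinned in; FRET-FV substrate; RT 20 min; Ex320/Em430; ΔFRET vs ADEP 5.8 microM, DMSO, no enzyme.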
# Epigenetic reg: Quantitative High-Throughput Screen for Regulators of Epigenetic Control | murine LDR cells, GFP reporter derepression, 30 h | Potency, µM (highest dose often 53.9 µM), usual class: activators | AID 1865, 2009 | 280,000 compounds, 0.2% hits; further: nearly all actives have a fitted effect of over 60% in size
#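 Derepression of a silenced CMV-GFP reporter in murine LDR cells is scored by enumerating GFP-positive cells with a laser-scanning microplate cytometer after 30 hours of treatment at 37 C.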
# Gal4-VP16 FLuc: VP16 counterscreen qHTS for inhibitors of ROR gamma transcriptional activity | Drosophila S2 Gal4-VP16 UAS-luciferase, luminescence, 20 h | Potency, µM (doses to about 53.6 µM), hits mostly inhibitors | 310,000 compounds, 3.5% hits | AID 2546, 2010;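 further: Gal4-VP16 expression switched on by copper sulfate through the metallothionein promoter; nearly all actives have a fitted effect of over 50% in size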
# Numbers stand for hits; i = inactive; ? = inconclusive; nt = not tested or not shown; [ ] = remark or other dose. Unless noted, the call rests on the fitted dose curve; in most records, active means well fitted curve in the direction sought with a large enough effect; inconclusive means small, poorly fitted or top-dose-only effect, or another doubt; inactive means no such curve, though single readings can be large; an effect the other way counts as inactive or inconclusive.
SMILES,Sfp inh,PINK1 modulator,RORgamma inh,ClpP mod,Epigenetic reg,Gal4-VP16 FLuc
CCOC(=O)C1CSC(Cc2ccc(OCc3ccc([N+](=O)[O-])cc3)cc2)N1 (stereo not drawn),?,nt,14µM,nt,i,?
COC(=O)c1ccc(-n2c(C)cc(C(=O)CCl)c2C)cc1,i,i,11µM,i,i,i
COc1cc(OC)cc(C(=O)NC(=S)NNC(=O)[C@H]2C[C@@H]2c2ccccc2)c1,i,i,14µM,nt,i,?
O=C(NC(=S)Nc1ccccn1)c1ccc(-c2ccccc2)cc1,i,i,3.16µM,i,nt,3.98µM
O=C(O)CCC(=O)Nc1ccccc1C(=O)NCCc1ccccc1,i,i,i,14.1µM,i,i
N#CCC(=O)N/N=C/c1c2ccccc2cc2ccccc12,i,i,11.2µM,i,nt,?
CN(C)c1ncc(C(=O)NCc2ccccc2Cl)cn1,nt,i,nt,i,i,nt
COCCNC(=O)c1ccc(-n2c(=O)c(=O)[nH]c3ccccc32)cc1,nt,nt,nt,nt,i,nt
CCOC(=O)C1CCN(C(=O)c2ccc3c(c2)N=C(CC)c2cc(C)ccc2S3)CC1,nt,i,nt,i,i,nt
CCCCN1C(=O)/C(=C/C=C2\N(C)c3ccccc3C2(C)C)SC1=S,i,nt,i,nt,2.51µM,i
O=C1CC(C(=O)Nc2ccccc2)S/C(=N\N=C\c2ccco2)N1 (stereo not drawn),i,i,i,i,i,i
Cc1cccc(C)c1NC(=O)c1ccc(-c2ccc(Cl)cc2Cl)o1,i,i,i,i,i,i
O=[N+]([O-])c1ccc(/C=C/c2ccc3cccc(O)c3n2)cc1,i,i,2.5µM,i,nt,?
CCc1nc2ccc(C(=O)NCc3ccco3)cc2nc1CC,35.5µM,i,i,i,i,i
CCCCC1(C)NC(=S)N2N1C(=S)NC2(C)CCCC (stereo not drawn),56µM,i,i,nt,i,i
CCN1CCN(C(=O)/C=C/c2ccc(C)o2)CC1,40µM,i,i,i,i,?
CCc1c(C(=O)NNC(=S)NCc2ccccc2)csc1C,i,i,6.3µM,i,i,i
COc1cc(NC(=S)Nc2cccc(C)n2)cc(OC)c1OC,i,i,2.51µM,i,i,8.91µM
O=c1c2ccccc2[nH]c2ccccc12,i,i,?,i,i,20µM
CCOc1cc(/C=N/NC(N)=O)cc(Br)c1OCc1ccccc1,i,i,i,i,i,i
CCCCOc1ccc(C(=O)Nc2cccc(C)n2)cc1,i,i,?,i,i,?
CC(=O)NC(c1ccc(N(C)C)cc1)c1cc(Cl)c2cccnc2c1O (stereo not drawn),nt,i,nt,i,nt,nt
O=C(NC1=NCCS1)c1cc(-c2ccc(F)cc2)nc2ccccc12,i,i,10µM,i,i,11µM
O=C(C=C1SCCS1)/C=C/c1ccco1,45µM,i,?,i,i,?
O=C(CSc1nc2c([nH]c3ccccc32)c(=O)n1-c1ccccc1F)Nc1cccc(C(F)(F)F)c1,nt,i,nt,?,i,nt
SMILES,Sfp inh,PINK1 modulator,RORgamma inh,ClpP mod,Epigenetic reg,Gal4-VP16 FLuc
COCc1nnc(NC(=O)C2CCN(C(=O)c3ccco3)CC2)s1,50µM,i,i,nt,nt,i
Nc1nonc1N/N=C/c1c(O)ccc2ccccc12,i,i,11µM,nt,i,i
CCOc1cc(CNCCc2ccc(S(N)(=O)=O)cc2)ccc1OCc1ccccc1,11µM,i,i,i,i,i
CC(C)S(=O)(=O)c1csc(C(=O)NN)c1Cl,?,i,10µM,i,i,i
Cc1cc(C)cc(NC(=O)c2ncn(-c3ccccc3)n2)c1,nt,i,nt,i,i,nt
Cn1c(/C(C#N)=C(\O)c2ccc([N+](=O)[O-])cc2)nc2ccccc21,i,i,i,i,i,i
Cc1ccc(C(=O)COC(=O)c2cnccn2)cc1,i,i,i,i,i,i
